The full list was thinned out, with hits kept by preference.
APEX1 inh: APE1 (human) endonuclease inhibition. P27695. recombinant APE1, TAMRA/BHQ-2 abasic DNA cleavage fluorescence. Potency, µM (series often up to 65.8 µM), actives largely listed as inhibitors. 350,000 tested, 0.35% active. AID 2517; further: nearly all actives have a fitted effect of over 55% in size
Target sequence (P27695 whole entry, looked up): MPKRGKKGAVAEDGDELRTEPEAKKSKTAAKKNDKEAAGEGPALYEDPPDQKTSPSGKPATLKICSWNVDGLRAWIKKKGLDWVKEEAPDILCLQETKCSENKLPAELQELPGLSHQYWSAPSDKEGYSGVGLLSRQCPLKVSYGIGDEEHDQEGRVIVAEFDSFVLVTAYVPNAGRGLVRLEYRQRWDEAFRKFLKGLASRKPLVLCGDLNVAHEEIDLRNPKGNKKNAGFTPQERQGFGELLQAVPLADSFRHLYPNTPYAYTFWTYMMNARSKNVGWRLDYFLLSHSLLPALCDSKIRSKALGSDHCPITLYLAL
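Quantitative HTS: incision of a TAMRA/BHQ-2 double-stranded substrate bearing a tetrahydrofuran abasic site by 0.75 nM APE1 raises fluorescence. Substrate 50 nM final, added after 15 min compound preincubation at room temperature; progress as third-minus-first kinetic read difference.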
BLM inh: blocks DNA unwinding by human BLM helicase | P54132 | recombinant BLM DNA unwinding, fluorescence dequenching | Potency, µM (highest dose often 56.1 µM), usual class: inhibitors | 350,000 tested, 0.2% active; further: nearly all actives have a fitted effect of over 35% in size
JMJD2E inh: inhibitors of human JMJD2E histone demethylase. JMJD2E catalytic domain, FDH-coupled NADH fluorescence (FDH is formaldehyde dehydrogenase). Potency, µM (titrated, usually from 57.1 µM), most hits filed as inhibitors. 230,000 tested, 1.6% active. AID 2147; active means well fitted inhibition curve with a large enough effect, not every such curve was filed as active; inconclusive means small, poorly fitted or top-dose-only effect, or another doubt; inactive means no such curve, though single readings can be large or run the other way; further: nearly all actives have a fitted effect of over 50% in size
Target sequence (B2RXH2 1-337 limits assumed): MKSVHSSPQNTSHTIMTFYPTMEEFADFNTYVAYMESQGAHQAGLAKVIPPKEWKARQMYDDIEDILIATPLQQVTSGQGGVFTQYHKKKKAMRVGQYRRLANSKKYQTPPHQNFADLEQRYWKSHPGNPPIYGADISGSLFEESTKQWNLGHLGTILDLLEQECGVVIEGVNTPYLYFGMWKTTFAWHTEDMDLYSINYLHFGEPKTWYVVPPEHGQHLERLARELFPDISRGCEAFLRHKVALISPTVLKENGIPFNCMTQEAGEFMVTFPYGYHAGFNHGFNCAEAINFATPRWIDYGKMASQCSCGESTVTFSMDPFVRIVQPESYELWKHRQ
L3MBTL1 inh: L3MBTL1 (human) inhibition. Q9Y468. AlphaScreen L3MBTL1–H3K9me1 peptide binding. Potency, µM (top dose mostly 57.1 µM), hits mostly inhibitors. 230,000 tested, 0.66% active. AID 485360; further: nearly all actives have a fitted effect of over 60% in size
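L3MBTL1 50 nM + b-AHA-H3(1-15)K9me1 75 nM, 30 min RT; compound added, 30 min RT; streptavidin donor/Ni-chelate acceptor beads 10 ug/mL each final, 30 min RT dark; AlphaScreen read.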
RECQ1 inh: RECQ1 (human) helicase inhibition; P46063; RECQ1 DNA unwinding, red fluorescence kinetic read; Potency, µM (top dose mostly 57.3 µM), actives largely listed as inhibitors; 240,000 tested, 0.54% active; AID 2549; further: nearly all actives have a fitted effect of over 30% in size
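50 nM RECQ1T1 preincubated 15 min with compound in Tris pH 8.0 buffer with MgCl2, DTT, Tween-20 and 2.5 ug/ml poly(dI-dC); started with 200 nM TAMRA/BHQ-2 forked duplex and 2 mM ATP. Unwinding read as fluorescence (525/598 nm), two reads 2 h apart.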
GoLoco inh red: inhibitors of human Gai1-RGS12 GoLoco interaction (red fluorophore); P63096; Gai1:RGS12 GoLoco peptide FP, rhodamine, 10 min; Potency, µM (top dose mostly 61.6 µM), most hits filed as inhibitors; 230,000 tested, 0.44% active; AID 880; active means well fitted inhibition curve with a large enough effect, not every such curve was filed as active; inactive means no such curve, though single readings can be large or run the other way; further: nearly all actives have a fitted effect of over 30% in size
Hits are given with their value; . = inactive; ? = inconclusive; / = no result given; ! = a repeat was not active; [ ] = remark or other dose. Unless noted, the call rests on the fitted dose curve; in most records, active means well fitted curve in the direction sought with a large enough effect; inconclusive means small, poorly fitted or top-dose-only effect, or another doubt; inactive means no such curve, though single readings can be large; an effect the other way counts as inactive or inconclusive.

SMILES	APEX1 inh	BLM inh	JMJD2E inh	L3MBTL1 inh	RECQ1 inh	GoLoco inh red
CCc1ccc(NC(=O)Cn2c(=O)n(CCCC(=O)NCc3ccccc3OC)c(=O)c3ccccc32)cc1	/	.	/	/	/	/
CC(=O)Nc1ccc2nc3c(=O)[nH]c(=O)[nH]c3nc2c1	/	11.2µM	/	/	/	/
Cc1ccc(S(=O)(=O)NC(C(=O)Oc2ccc3c(C(F)(F)F)cc(=O)oc3c2)c2ccccc2)cc1 (stereo not drawn)	.	.	32µM	.	.	.
CCc1c(C)c2cc3c(c(C)c2oc1=O)OCN(CCc1ccccc1F)C3	/	.	/	/	/	/
CC(C)=CC[C@@H](O)C1=CC(=O)c2c(O)ccc(O)c2C1=O	7.1µM	/	/	/	10µM	.
CCOC(=O)C(C)NC(=O)c1c(C)oc2ncn(CC(C)C)c(=O)c12 (stereo not drawn)	/	.	/	/	/	/
Cc1nn(CCC(=O)NNC(=S)Nc2ccc(F)cc2)c(C)c1[N+](=O)[O-]	.	.	.	.	.	.
Cc1ccc(Cl)cc1NC(=O)c1cc(CN2CCCC2)on1	/	.	/	/	/	/
Cc1ccc(-c2nn3c(C)nnc3s2)cc1NC(=O)c1ccc(Br)o1	.	.	.	.	.	.
CS(=O)(=O)c1ccc(S(=O)CC(=O)Oc2ccc(Cl)cc2)c([N+](=O)[O-])c1 (stereo not drawn)	.	.	3.2µM	/	.	.
CC[N+]1=C(C)C(C)(C)c2cc(C)ccc21	10µM	.	.	/	25µM	.
CC[N+](CC)(CC)CCOc1cccc(OCC[N+](CC)(CC)CC)c1OCC[N+](CC)(CC)CC	.	.	.	.	.	10µM
CCCS(=O)(=O)c1nc(S(=O)(=O)c2ccc(C)cc2)c(N(C)Cc2ccccc2)s1	/	.	/	/	/	/
CCOCCCNC(=O)/C(C#N)=C/c1ccc(Cl)c([N+](=O)[O-])c1	.	.	20µM	.	.	.
CC/C(=N\Nc1ccccc1[N+](=O)[O-])c1ccc(O)cc1	.	.	.	25µM	?	.
COc1ccc(Cl)c(Cn2cnc3c(cnn3C(C)(C)C)c2=O)c1	.	/	/	/	/	/
CCCCC1=CC2=CC(=O)C(C)(OC(=O)CC)C(=O)C2=CN1C1CCCCC1 (stereo not drawn)	.[12.4 µM]	.[12.4 µM]	28µM!	/	.[11.5 µM]	.[14.2 µM]
Cn1c(=O)c(Nc2ccc(O)cc2)c2c3c(cccc31)C(=O)c1ccccc1-2	.	?	.	25µM	.	.
O=c1cc(-c2ccccc2Cl)oc2c([N+](=O)[O-])ccc(O)c12	.	.	/	/	.	.
COC(=O)C1=C(C(=O)OC)[C@@H]2N(C)c3ccc(OC)cc3[C@@]23C[C@@H](C(=O)OC)N(S(=O)(=O)c2ccc(C)cc2)C3=N1	.[12.4 µM]	.[12.4 µM]	.[11.4 µM]	/	.[11.5 µM]	.[14.2 µM]
CN1CCc2cccc3c2[C@@H]1Cc1ccc(O)c(O)c1-3	.	.	32µM	.	.	.
Cc1cc2sc(C)[n+](CCCOS(=O)(=O)O)c2cc1C	/	/	/	/	/	.[14.2 µM]
CN(c1ccccc1)S(=O)(=O)c1cccc(C(=O)NCCc2ccc(O)c(O)c2)c1	.	.	14µM	?	.	.
CC1=C(C)C(=O)C(N2CCOCC2)=CC1=O	.	.	.	.	.	.
CN(C1=C(N2CCOCC2)C(=O)c2ccccc2C1=O)c1ccccc1	.	.	.	25.1µM	.	.
SMILES	APEX1 inh	BLM inh	JMJD2E inh	L3MBTL1 inh	RECQ1 inh	GoLoco inh red
CCCCC1=CC2=C(OC(C)=O)C(=O)C(C)(OC(=O)C3CCCC3)C(=O)C2=CO1 (stereo not drawn)	.	.	.	/	.	.
Cc1oc2c(O)c(O)ccc2c(=O)c1-c1ccccc1	.	.	13µM	/	10µM	.
CSc1nc(=S)c2[nH]c(=S)[nH]c2[nH]1	.	.	11µM	.	.	.
C=CCOn1c(=O)c(-c2ccccc2)[n+]([O-])c2ccccc21	.	.	20µM	/	.	.
CC(C)Oc1ccc(CNC(=O)C2CCN(c3nc4ccccc4nc3C(F)(F)F)CC2)cc1	/	.	/	/	/	/
Cc1c(Cl)sn(-c2ccc(Cl)cc2)c1=O	.	.	.	.	.	14µM
COc1cc(C)cc(C(=O)O)c1C1=C(O)c2cccc(O)c2C(=O)C1=O	35µM	.	?	/	?	.
[O-][n+]1c2c(nn1-c1ccccc1)/C(=N/O)CCC2	.	.	.	.	.	.
O=C(/C=C/c1ccc(O)c(O)c1)OCCc1ccccc1	?	.	20µM	/	.	.
COc1cc2c(C=O)c3c4c(cc(OC)c(OC)c4c2cc1OC)CCN3C	?	.	?	/	.	.
CCOC(=O)C1=CC(OC(CC)CC)C(NC(C)=O)C(N)C1 (stereo not drawn)	/	.	.	/	.	31.6µM
COc1cc2ncnc(Nc3cccc(Cl)c3)c2cc1OC	?	.	?	/	.	2µM!
CCn1c(C)cc(/C=C2/NC(=O)N(CC(=O)Nc3cccc(C)c3)C2=O)c1C	.	.	22µM	.	.	.
Cc1ccnc2c1ccc1cccnc12	.	/	/	3.55µM	/	/
CC(=O)[C@@H]1[C@H]2[C@H](C(=O)[C@H]3OC[C@@H]2O3)[C@H]2C=Cc3ccccc3N21	.	.	13µM	/	32µM	.
Cc1nc2cncnc2n(C2CC2)c1=O	.	.	/	/	.	.
CC(C)CN1C=C2C(=O)C(C)(OC(=O)C3CCCC3)C(=O)C=C2C=C1c1ccsc1 (stereo not drawn)	.[12.4 µM]	.[12.4 µM]	32µM!	/	.[11.5 µM]	.[14.2 µM]
Cc1c(Cl)c(C(=O)NNC(=S)Nc2ccccc2)nn1C	.	.	10µM	/	.	.
CC(C)(C)c1ccc(S(=O)(=O)NCc2ccc3c(c2)CCN3C(=O)c2ccccc2)cc1	/	.	/	/	/	/
Oc1ccc(CNc2cccc(C(F)(F)F)c2)c2cccnc12	.	/	/	13µM	/	/
COc1ccc(C(=O)CSc2ccc(-c3ccco3)nn2)cc1	.	.	?	.	.	.
NC(CCCCCP(=O)(c1ccccc1)c1ccccc1)C(=O)O (stereo not drawn)	14.1µM	.	.	.	.	.
O=C1OCC2OC(O)C(O)C(O)C2OC(=O)c2cc(O)c(O)c(O)c2-c2c(O)c(O)c3oc(=O)c4c(c(O)c(O)c5oc(=O)c2c3c54)-c2c1cc(O)c(O)c2O (stereo not drawn)	0.0355µM	0.708µM	0.562µM	/	0.398µM	.
CCn1c(C)cc(/C=C2/NC(=O)N(c3ccccc3)C2=O)c1C	.	.	25µM	.	?	.
O=C(CSc1ccccn1)Nc1ccc2ccccc2c1	?	.	.	.	.	.
COc1cccc2c1C(=N)c1c(O)c3c(c(O)c1C2=O)C[C@](O)(C(C)=O)C[C@@H]3O[C@H]1C[C@H](N)[C@@H](O)[C@H](C)O1	/	/	/	/	/	.[14.2 µM]
O=C(Nc1ccccc1F)c1ccc(O)c2ncccc12	.	/	/	28.2µM	/	/
CCc1ccc(-c2cn3c(n2)sc2cc(C(=O)NC4CCCCC4)ccc23)cc1	/	.	/	/	/	/
C[N+]1(CC2COC(c3ccccc3)(C3CCCCC3)O2)CCCCC1 (stereo not drawn)	/	.	/	/	/	/
COc1ccc(C2c3[nH]c4ccccc4c3CCN2Cc2cccn2-c2ncccn2)cc1C (stereo not drawn)	.	.	.	.	.	.

Compound activity from PubChem BioAssay.
